Experimental data published in PubChem BioAssay (NCI).
This is part of a sample that, as a whole, favours compounds with a hit. Of some 83,000 tested, about 20% had one in any assay.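 A percent growth of 40 corresponds to 60% growth inhibition; 0 means no net growth; -100 means all cells died. Active threshold: below 10.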 Values without a mark were called inactive. Active and inactive are the calls of the source.

Columns and labels:
Experiment in all cases: NCI-60 one-dose screen, 48 h (100 = growth as untreated, 0 = no growth, -100 = all killed)
Conditions in all cases: 10 µM unless noted
K-562 leukemia = system: K-562 leukemia
MALME-3M melanoma = system: MALME-3M melanoma
MDA-MB-231 breast = system: MDA-MB-231 breast
RXF 393 renal = system: RXF 393 renal
SF-268 CNS = system: SF-268 CNS
SF-295 CNS = system: SF-295 CNS
SF-539 CNS = system: SF-539 CNS
UACC-257 melanoma = system: UACC-257 melanoma
M14 melanoma = system: M14 melanoma
HCT-15 colon = system: HCT-15 colon

SMILES | growth (K-562 leukemia) | growth (MALME-3M melanoma) | growth (MDA-MB-231 breast) | growth (RXF 393 renal) | growth (SF-268 CNS) | growth (SF-295 CNS) | growth (SF-539 CNS) | growth (UACC-257 melanoma) | growth (M14 melanoma) | growth (HCT-15 colon)
C[C@@H](Nc1c(C#N)cnc2ccc(-c3cnc(N)nc3)cc12)c1ccccc1 | 16.2% | 8.07% (active) | 17.9% | -4.27% (active) | 16.5% | 2.02% (active) | 3.05% (active) | 33.5% | 21.3% | 9.79% (active)
Clc1ccc2c(OCCCN3CCOCC3)c3oc4ccccc4c3nc2c1 | 19.8% | 12.5% | 32.3% | 26.7% | 38.3% | 26% | 22.9% | 59.8% | 30.3% | 20.3%
COc1cccc(-c2nn(-c3ccccc3)cc2-c2ccnc(N3CCN(C(=O)c4ccccc4)CC3)c2)c1 | 31.4% | 89.7% | 64% | 95.7% | 94.2% | 89.1% | 87.1% | 101% | 81.2% | 39.8%
COc1cc2nc(-c3ccc(C(F)(F)F)cc3)cc(OCCCNCC3CCCO3)c2cc1OC (centres undefined) | 10.2% | -15.6% (active) | 18.2% | 3.22% (active) | 59.5% | -33.6% (active) | 45.5% | -38.7% (active) | -66.5% (active) | 13.7%
COc1cccc(-c2nn(-c3ccccc3)cc2-c2ccnc(N3CCN(C(=O)Nc4ccc(F)cc4)CC3)c2)c1 | 30.8% | 76.7% | 52.6% | 63.4% | 85.3% | 64.8% | 66.9% | 85.8% | 32.4% | 35.8%
COc1cc(/C=C/C(=O)c2ccc(C(F)(F)F)cc2)ccc1Oc1nc(NCCO)nc(N2CCOCC2)n1 | 6.49% (active) | 85.7% | 92.9% | 90.8% | 87.3% | 96% | 98.2% | 97.4% | 97.6% | 70.5%
CCOC(=O)c1c(Nc2ccccc2)nn2c(N)c(C#N)c(-c3ccc(Cl)cc3)nc12 | 69.1% | 85% | 69.9% | 64.6% | 61.1% | 26.8% | 64.3% | 95.8% | 81.2% | 76%
Nc1nc(N)c2c(n1)NC(c1ccc(F)cc1)CC(c1ccc(Nc3nc(NCCO)nc(Nc4ccc(Cl)cc4)n3)cc1)=N2 (centres undefined) | 0.513% (active) | -60.4% (active) | -75.8% (active) | -77.4% (active) | 38.7% | 9.06% (active) | -78.9% (active) | 106% | -66.1% (active) | -48.3% (active)
Clc1ccc(-c2cn3cc(Cc4ccc(Cl)c(Cl)c4)sc3n2)cc1 | 34.7% | 86.3% | 72.7% | 104% | 86.2% | 35.8% | 83.8% | 52.3% | 20.2% | 60.7%
Fc1ccc(-c2cc3nc(C(Cl)Cl)nc(-c4ccc(Cl)cc4)n3n2)cc1 | 24.3% | 37.4% | 7.4% (active) | -55.5% (active) | 26.2% | 9.78% (active) | 21% | 39.1% | 22.3% | 12.1%
N#Cc1nc(-c2ccccc2)oc1N1CCC(CO)C1 (centres undefined) | 114% | 94.3% | 101% | 100% | 97.7% | 105% | 93.9% | 105% | 106% | 104%
CCOc1ccc2nc(NC(=O)c3ccc(C(F)(F)F)cc3)sc2c1 | 108% | 112% | 106% | 114% | 106% | 111% | 105% | 107% | 107% | 100%
N#Cc1ccc(C(=O)CSc2nc(Nc3ccc(S(N)(=O)=O)cc3)c3ccccc3n2)cc1 | 105% | 106% | 105% | 109% | 109% | 102% | 102% | 101% | 103% | 100%
O=C(Nc1nc2ccc(O)cc2s1)c1cccc(C(F)(F)F)c1 | 18.7% | 81.6% | 90.7% | 103% | 59.4% | 69.9% | 72.5% | 70.1% | 50.1% | 47.1%
Cc1cc2nc3c4cc(Cl)ccc4n(CC(=O)NCCN(C)C)c3nc2cc1C | -32.9% (active) | -66.9% (active) | 53.2% | 61.1% | 83% | 93.5% | 21.8% | 105% | -88.7% (active) | -7.4% (active)
COC(=O)C1CN(S(=O)(=O)/N=C2\NC(=O)NC2=C(Cl)Cl)C1 | 101% | 104% | 106% | 123% | 103% | 104% | 101% | 101% | 101% | 107%
Nc1cc(-c2c[nH]c3ccccc23)nc2cc(-c3c[nH]c4ccccc34)nn12 | 4.17% (active) | 64.5% | 48.2% | 38.2% | 75.2% | 34.8% | 32.4% | 70.2% | 29.3% | 6.35% (active)
COc1ccc(C(=O)/C=C/c2ccc(Oc3nc(NCCO)nc(N4CCOCC4)n3)c(OC)c2)cc1 | 6.9% (active) | 84.7% | 85.3% | 108% | 85.5% | 104% | 82.5% | 89.9% | 86.8% | 36.2%
C#Cc1nc(C2=C(C)C(OC(C)=O)/C(=N/OC(C)=O)C2)cs1 (centres undefined) | 15.4% | -46.5% (active) | -69.9% (active) | -19.5% (active) | -42.6% (active) | -89.8% (active) | -90.9% (active) | 85.5% | 69.2% | -11.2% (active)
COC(=O)c1ccc(NC(=S)N2CCc3ccc([N+](=O)[O-])cc3C2)cc1O | 110% | 95.4% | 94.5% | 110% | 103% | 102% | 103% | 109% | 102% | 99.7%
C#Cc1nc(C2=C(C)C(OC(=O)CCC(=O)O)CC2)cs1 (centres undefined) | 104% | 107% | 104% | 113% | 99.9% | 108% | 100% | 102% | 103% | 99.8%
O=C1/C(=C/C2=Cc3ccccc3OC2)SC(=S)N1c1ccc(F)cc1 | 91% | 101% | 99% | 106% | 111% | 102% | 98.5% | 108% | 103% | 105%
O=C1c2c(c3c4cc(Br)ccc4[nH]c3c3ccc4ccccc4c23)C(=O)N1CCO | 71.6% | 103% | 75.3% | 107% | 105% | 91.8% | 90.9% | 97.4% |  | 72.8%
COc1ccc([C@@H]2c3[nH]c4ccccc4c3CC3C(=O)N(C4CCN(Cc5c(F)cccc5F)CC4)CC(=O)N32)c(OC)c1 (some centres undefined) | 62.2% [5.26 µM] | 68% [5.26 µM] | 62.3% [5.26 µM] | 56.4% [5.26 µM] | 55% [5.26 µM] | 67.1% [5.26 µM] | 69.8% [5.26 µM] | 77.4% [5.26 µM] | 26.4% [5.26 µM] | 47.5% [5.26 µM]
Nc1cc(-c2c[nH]c3ccc(F)cc23)nc2cc(-c3c[nH]c4ccc(F)cc34)nn12 | 0.113% (active) | 94.9% | 70.6% | 128% | 91.8% | 85.4% | 87.4% | 116% | 79.3% | 31%
O=c1[nH]c2ccc(Cl)cc2cc1CSc1ccccc1Nc1nccc(-c2ccc(Cl)cc2)n1 | 71.6% | 90.4% | 94.3% | 84.7% | 81.5% | 96.3% | 89.1% | 100% | 102% | 91.5%
O=C(CCN1C(=O)/C(=C/c2ccccc2F)SC1=S)N1CCOCC1 | 32.2% | 74.1% | 71% | 41.2% | 101% | 97.8% | 87.8% | 89.8% | 80.5% | 45.5%
